The values that follow come from PubChem BioAssay (NCI).

Test systems include SK-MEL-2 melanoma; EKVX NSCLC; SN12C renal; UO-31 renal; TK-10 renal; ACHN renal; CAKI-1 renal; A498 renal; CCRF-CEM leukemia.
Assay in all cases: NCI-60 one-dose screen, 48 h (100 = growth as untreated, 0 = no growth, -100 = all killed)

Molecules are shown by their SMILES. This is part of a sample that, as a whole, favours compounds with a hit. Of some 83,000 tested, about 20% had one in any assay.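 For each line, cells grew in 96-well plates with the test compound present at a single concentration for 48 hours.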 Values without a mark were called inactive. Active and inactive are the calls of the source. Rule for the calls: active = growth percent below 10; inactive = the rest.

For `O=C(NNC(=O)c1ccc(OCc2nc3ccc(Cl)cc3[nH]2)cc1)Nc1ccc(Cl)c(Cl)c1`, the growth with SK-MEL-2 melanoma (10 µM unless noted) is 72.7%; in the test on EKVX NSCLC (10 µM unless noted) it was 91.9%; with SN12C renal (10 µM unless noted) it was 76.7%; in the test with UO-31 renal (10 µM unless noted), 84.7%; in the test on TK-10 renal (10 µM unless noted), 110%; with ACHN renal (10 µM unless noted) it was 106%. The growth in the test with CAKI-1 renal (10 µM unless noted) is 91.8%; in the test on A498 renal (10 µM unless noted) it was 182%; in the test on CCRF-CEM leukemia (10 µM unless noted), 88.5%.
In the case of `O=C(OCCOCCO)N(c1cccc(Br)c1)c1nc(SCCN2CCOCC2)nc2c1cnn2CC(Cl)c1ccc(Br)cc1` (stereo not drawn), the growth in the test with SK-MEL-2 melanoma (10 µM unless noted) was -60.3% (active); with EKVX NSCLC (10 µM unless noted), 26.6%; in the test with SN12C renal (10 µM unless noted), 20.3%; in the test on UO-31 renal (10 µM unless noted), -3.09% (active); in the test on TK-10 renal (10 µM unless noted), 40.5%; in the test on ACHN renal (10 µM unless noted), 2.9% (active). In addition, the growth in the test with CAKI-1 renal (10 µM unless noted) was 27.8%; with A498 renal (10 µM unless noted) it was 45.5%; in the test with CCRF-CEM leukemia (10 µM unless noted), -18.4% (active).
`C=CCSc1nnc(-c2c(C)nc3sccn23)o1`: the growth was 104% with SK-MEL-2 melanoma (10 µM unless noted); 76.4% in the test on EKVX NSCLC (10 µM unless noted); 96.8% in the test with SN12C renal (10 µM unless noted); 71.8% in the test on UO-31 renal (10 µM unless noted); 124% with TK-10 renal (10 µM unless noted); 88.5% in the test with ACHN renal (10 µM unless noted). For the same compound, the growth is 77.9% with CAKI-1 renal (10 µM unless noted), 96.9% with A498 renal (10 µM unless noted) and 90.3% in the test on CCRF-CEM leukemia (10 µM unless noted).
In the case of `COc1ccc(/C=C/c2nc3ccccc3n3c(-c4cccc([N+](=O)[O-])c4)nnc23)cc1`, the growth with SK-MEL-2 melanoma (10 µM unless noted) is -60.3% (active); with EKVX NSCLC (10 µM unless noted), -52% (active); with SN12C renal (10 µM unless noted) it was -72.2% (active); in the test on UO-31 renal (10 µM unless noted), -90.3% (active); with TK-10 renal (10 µM unless noted), -47.3% (active); in the test with ACHN renal (10 µM unless noted) it was -97.5% (active). Moreover, the growth is -91.1% (active) in the test with CAKI-1 renal (10 µM unless noted), 75.7% in the test with A498 renal (10 µM unless noted) and -14.9% (active) with CCRF-CEM leukemia (10 µM unless noted).
For `CC(=O)c1ccc2c(N)c(C(=O)Nc3ccc(C(F)(F)F)cc3)sc2n1`, the growth with SK-MEL-2 melanoma (10 µM unless noted) is 67.7%; in the test with EKVX NSCLC (10 µM unless noted), 40.7%; in the test with SN12C renal (10 µM unless noted) it was 73%; in the test on UO-31 renal (10 µM unless noted), 73.8%; with TK-10 renal (10 µM unless noted), 67%; in the test on ACHN renal (10 µM unless noted), 66.2%. Also, the growth in the test with CAKI-1 renal (10 µM unless noted) is 56.9%; in the test with A498 renal (10 µM unless noted), 126%; with CCRF-CEM leukemia (10 µM unless noted), 60.9%.
Take `Cc1ccc(C2CC(c3ccc(NC(=S)Nc4ccccc4)cc3)=NN2c2ccc(S(N)(=O)=O)cc2)cc1` (stereo not drawn): the growth with SK-MEL-2 melanoma (10 µM unless noted) was 13.4%; with EKVX NSCLC (10 µM unless noted) it was 9.1% (active); with SN12C renal (10 µM unless noted) it was 28.3%; with UO-31 renal (10 µM unless noted), 3.53% (active); in the test with TK-10 renal (10 µM unless noted), 21.6%; in the test with ACHN renal (10 µM unless noted), -33.2% (active). Further, the growth in the test with CAKI-1 renal (10 µM unless noted) is -10.6% (active); with A498 renal (10 µM unless noted), 76.4%; in the test with CCRF-CEM leukemia (10 µM unless noted) it was 14.5%.
With `COc1ccc(CCC2NCCc3c(Br)c4c(c(OC)c32)OCO4)cc1` (stereo not drawn), the growth in the test with SK-MEL-2 melanoma (10 µM unless noted) is -16.9% (active); with EKVX NSCLC (10 µM unless noted), 24.4%; with SN12C renal (10 µM unless noted) it was 13.2%; in the test on UO-31 renal (10 µM unless noted), 21.1%; with TK-10 renal (10 µM unless noted), 44%; in the test on ACHN renal (10 µM unless noted) it was 15.5%. Also, the figures for the growth in the test on CAKI-1 renal (10 µM unless noted), in the test on A498 renal (10 µM unless noted) and in the test on CCRF-CEM leukemia (10 µM unless noted) were 16.5%, 79% and 19.6%, respectively.
Consider `O=C(c1ccc(O)cc1)C1[C@H](c2ccc(Cl)cc2)[C@@H](c2ccccc2)NC12C(=O)Nc1ccccc12` (stereo partly drawn), for which the growth in the test with SK-MEL-2 melanoma (10 µM unless noted) is -72.3% (active); in the test with EKVX NSCLC (10 µM unless noted), 8.32% (active); with SN12C renal (10 µM unless noted), -83.8% (active); with UO-31 renal (10 µM unless noted), 3.54% (active); in the test with TK-10 renal (10 µM unless noted), 11.8%; with ACHN renal (10 µM unless noted) it was 3.11% (active). The figures for the growth in the test with CAKI-1 renal (10 µM unless noted), in the test on A498 renal (10 µM unless noted) and with CCRF-CEM leukemia (10 µM unless noted) were 3.82% (active), -2.62% (active) and -7.04% (active), respectively.
On to `NNc1ncnc2sc3c(c12)CCN(Cc1ccccc1)C3`, for which the growth was 82% in the test on SK-MEL-2 melanoma (10 µM unless noted); 36% with EKVX NSCLC (10 µM unless noted); 57% in the test on SN12C renal (10 µM unless noted); 51.7% with UO-31 renal (10 µM unless noted); 93.5% in the test with TK-10 renal (10 µM unless noted); 57.4% in the test with ACHN renal (10 µM unless noted). Further, the growth with CAKI-1 renal (10 µM unless noted) is 56.4%; in the test with A498 renal (10 µM unless noted), 93.7%; in the test on CCRF-CEM leukemia (10 µM unless noted), 15.8%.
Take `Nc1cc(-c2c[nH]c3ccc(Cl)cc23)nc2cc(-c3c[nH]c4ccccc34)nn12`: the growth was -45.8% (active) in the test with SK-MEL-2 melanoma (10 µM unless noted); -23.7% (active) in the test on EKVX NSCLC (10 µM unless noted); 6.54% (active) with SN12C renal (10 µM unless noted); -4.79% (active) in the test with UO-31 renal (10 µM unless noted); -7.78% (active) in the test on TK-10 renal (10 µM unless noted); 0.126% (active) with ACHN renal (10 µM unless noted). Also, the values for the growth with CAKI-1 renal (10 µM unless noted), with A498 renal (10 µM unless noted) and in the test with CCRF-CEM leukemia (10 µM unless noted) were -19.1% (active), -14% (active) and -16.6% (active), respectively.
Regarding `Cc1ccc(O)cc1Nc1nc(SCCN2CCOCC2)nc2c1cnn2CC(Cl)c1ccc(Br)cc1` (stereo not drawn), the growth in the test with SK-MEL-2 melanoma (10 µM unless noted) is -35.9% (active); in the test with EKVX NSCLC (10 µM unless noted), 21%; with SN12C renal (10 µM unless noted), 20%; in the test on UO-31 renal (10 µM unless noted), 6.07% (active); in the test with TK-10 renal (10 µM unless noted), 17.8%; in the test on ACHN renal (10 µM unless noted), 1.87% (active). Further, the growth was -31.5% (active) in the test with CAKI-1 renal (10 µM unless noted), 29.3% in the test with A498 renal (10 µM unless noted) and 5.71% (active) in the test with CCRF-CEM leukemia (10 µM unless noted).
Take `CC/C(=C(/c1ccc(O)cc1)c1ccc(OCCN(C)C(=O)COCCOCCNC(=O)Cc2ccc3c(c2)CN([C@@H]2CCC(=O)NC2=O)C3=O)cc1)c1ccccc1`: the growth in the test with SK-MEL-2 melanoma (1 µM) is 95.4%; in the test on SK-MEL-2 melanoma (10 µM), 64.1%; in the test on EKVX NSCLC (1 µM), 99.4%; in the test on EKVX NSCLC (10 µM), 105%; in the test on SN12C renal (1 µM), 88.7%; in the test with SN12C renal (10 µM) it was 53.5%. The growth in the test with UO-31 renal (1 µM) is 91.6%; in the test with UO-31 renal (10 µM), 89.4%; in the test on TK-10 renal (1 µM), 101%; in the test on TK-10 renal (10 µM), 89.2%; with ACHN renal (1 µM), 102%; in the test on ACHN renal (10 µM), 106%. The growth is 99.8% in the test with CAKI-1 renal (1 µM); 101% in the test on CAKI-1 renal (10 µM); 119% in the test with A498 renal (1 µM); 115% with A498 renal (10 µM); -11% (active) with CCRF-CEM leukemia (1 µM); 16.7% in the test with CCRF-CEM leukemia (10 µM).
Take `CC/C(=C(\c1ccc(O)cc1)c1ccc(OCCN(C)C(=O)COCCNC(=O)Cc2ccc3c(c2)CN([C@@H]2CCC(=O)NC2=O)C3=O)cc1)c1ccccc1`: the growth in the test with SK-MEL-2 melanoma (1 µM) was 82.5%; with SK-MEL-2 melanoma (10 µM) it was 56.8%; in the test with EKVX NSCLC (1 µM), 103%; in the test on EKVX NSCLC (10 µM), 92.1%; in the test with SN12C renal (1 µM) it was 73.9%; in the test on SN12C renal (10 µM) it was 38.1%. Further, the growth was 92% in the test with UO-31 renal (1 µM); 91.6% with UO-31 renal (10 µM); 105% with TK-10 renal (1 µM); 84.2% with TK-10 renal (10 µM); 104% in the test with ACHN renal (1 µM); 102% with ACHN renal (10 µM). Also, the growth in the test on A498 renal (1 µM) is 117%; with A498 renal (10 µM) it was 98.2%; in the test with CCRF-CEM leukemia (1 µM), -2.66% (active); in the test with CCRF-CEM leukemia (10 µM) it was -7.62% (active).
